Source: PubChem BioAssay (NCATS)
Records with an inconclusive call do not appear. Calls of active or inactive are those of the source. Calls follow the shape of the dose curve; as a rule, active = well fitted curve in the direction sought with a large enough effect; inconclusive = small, poorly fitted or top-dose-only effect, or another doubt; inactive = no such curve, though single readings can be large; an effect the other way counts as inactive or inconclusive.

Legend:
C33A = assay: Primary qHTS to identify gynecologic anti-cancer compounds using libraries of approved drugs and bioactive compounds (AID 1345084); conditions: Gynecologic cancer cell panel viability, ATPlite luminescence, 48 h; series mostly up to 57.5 µM; also: nearly all actives have a fitted effect of over 55% in size
How it was run: (§1)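 Cytotoxicity screen measuring ATP content by luciferase luminescence. Each compound is applied at five concentrations for 48 h at 37 C with 5% CO2.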

CAOV3 = assay: as above; conditions: Gynecologic cancer cell panel viability, ATPlite luminescence, 48 h; series mostly up to 57.5 µM
How it was run: as §1

CASKI = assay: as above; conditions: Gynecologic cancer cell panel viability, ATPlite luminescence, 48 h; series mostly up to 57.5 µM
How it was run: as §1

Es-2 = assay: as above; conditions: Gynecologic cancer cell panel viability, ATPlite luminescence, 48 h; series mostly up to 57.5 µM
How it was run: as §1

HeLa = assay: as above; conditions: Gynecologic cancer cell panel viability, ATPlite luminescence, 48 h; series mostly up to 57.5 µM
How it was run: as §1

Hek293T = assay: as above; conditions: Gynecologic cancer cell panel viability, ATPlite luminescence, 48 h, control line for the selectivity index; series mostly up to 57.5 µM
How it was run: as §1

JEG-3 = assay: as above; conditions: Gynecologic cancer cell panel viability, ATPlite luminescence, 48 h; series mostly up to 57.5 µM
How it was run: as §1

OV90 = assay: as above; conditions: Gynecologic cancer cell panel viability, ATPlite luminescence, 48 h; series mostly up to 57.5 µM
How it was run: as §1

Tov-21-G = assay: as above; conditions: Gynecologic cancer cell panel viability, ATPlite luminescence, 48 h; series mostly up to 57.5 µM
How it was run: as §1

Tov112D = assay: as above; conditions: Gynecologic cancer cell panel viability, ATPlite luminescence, 48 h; series mostly up to 57.5 µM
How it was run: as §1

PA-1 = assay: as above; conditions: Gynecologic cancer cell panel viability, ATPlite luminescence, 48 h; series mostly up to 57.5 µM
How it was run: as §1

SKOV3 = assay: as above; conditions: Gynecologic cancer cell panel viability, ATPlite luminescence, 48 h; series mostly up to 57.5 µM
How it was run: as §1

[1] = qHTS assay to identify inhibitors of the type 1 interferon - major histocompatibility complex class I in skeletal muscle: Counter screen cell viability and HiBit confirmation (AID 1347412); conditions: iHSKM muscle cells + IFN-b, HiBiT or CellTiter-Glo, 24 h; for activity change, negative = inhibition: at 45.9 µM (top of the series); as to all read-outs here: nearly all actives have a fitted effect of over 60% in size
How it was run: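 Myoblasts (C25cl48, HLA-B HiBiT) seeded in medium without dexamethasone, IFN-b 4 ng/ml added except unstimulated columns; 1 hr later compounds pinned (12-pt 1:3, top 46 uM final). Incubated 24 hrs, lysed 10 min, luminescence measured.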
% is scaled to controls: 0 for no effect and ±100 for the full control effect; potency is read from the fitted curve at half-maximal effect.

C=C[C@@]12COC(=O)C(=C)C1[C@@H](O)[C@H](C(=C)C(=O)OC)[C@@H](OC(=O)C(=C)CO)C2 (stereo partly specified)
inactive: Potency (C33A) | Potency (CAOV3) | Potency (CASKI) | Potency (Es-2) | Potency (HeLa) | Potency (Hek293T) | Potency (JEG-3) | Potency (OV90) | Potency (Tov-21-G) | Potency (Tov112D)

CC1(C)CC2C(C1)C(C)(O)C13CC1(COC3=O)C2O (stereo unspecified)
inactive: Potency (C33A) | Potency (CAOV3) | Potency (CASKI) | Potency (Es-2) | Potency (HeLa) | Potency (Hek293T) | Potency (OV90) | Potency (PA-1) | Potency (SKOV3) | Potency (Tov-21-G) | Potency (Tov112D)

CC1CC2OC3(OC2C(C)(C)O)C1C1(C)CCC24CC25CCC(O[C@@H]2OC[C@@H](O)[C@H](O)[C@H]2O)C(C)(C)C5CC=C4C1(C)C3O (stereo partly specified)
inactive: Potency (C33A) | Potency (CAOV3) | Potency (CASKI) | Potency (Es-2) | Potency (HeLa) | Potency (Hek293T) | Potency (OV90) | Potency (PA-1) | Potency (SKOV3) | Potency (Tov-21-G) | Potency (Tov112D)

COc1cc(O)cc(/C=C/c2ccc(O[C@@H]3O[C@H](CO)[C@@H](O)[C@H](O)[C@H]3O)cc2)c1
inactive: Potency (C33A) | Potency (CAOV3) | Potency (CASKI) | Potency (Es-2) | Potency (HeLa) | Potency (Hek293T) | Potency (OV90) | Potency (PA-1) | Potency (Tov112D)

COc1c2c(c(C)c3c1C(=O)OC3)OC1(C)CC(O)C(C(C)(C)O)C(C)(CCC(=O)O)C1C2 (stereo unspecified)
inactive: Potency (C33A) | Potency (CAOV3) | Potency (CASKI) | Potency (Es-2) | Potency (Hek293T) | Potency (JEG-3) | Potency (OV90) | Potency (PA-1) | Potency (SKOV3) | Potency (Tov-21-G) | Potency (Tov112D)

O=C(NCc1cccc(O)c1)Nc1nc(-c2ccncc2)cs1
inactive: Potency (C33A) | Potency (CAOV3) | Potency (CASKI) | Potency (Es-2) | Potency (Hek293T) | Potency (JEG-3) | Potency (OV90) | Potency (PA-1) | Potency (SKOV3) | Potency (Tov-21-G) | Potency (Tov112D)

COC(=O)N[C@@H](C)CNc1nccc(-c2cn(C(C)C)nc2-c2cc(Cl)cc(NS(C)(=O)=O)c2F)n1
inactive: Potency (C33A) | Potency (CAOV3) | Potency (CASKI) | Potency (HeLa) | Potency (Hek293T) | Potency (OV90) | Potency (PA-1) | Potency (Tov112D) | activity change, negative = inhibition ([1]; Viability) -18.1%
active: Potency (Tov-21-G) 1.58 µM

Cc1cc2c(F)c(Oc3ncnn4cc(OCC(C)O)c(C)c34)ccc2[nH]1 (stereo unspecified)
inactive: Potency (C33A) | Potency (CAOV3) | Potency (CASKI) | Potency (Es-2) | Potency (OV90) | Potency (SKOV3) | Potency (Tov-21-G) | Potency (Tov112D)

COCCN1CCN(Cc2ccc(-c3n[nH]c4c3C(=O)c3c(NC(=O)NN5CCOCC5)cccc3-4)cc2)CC1
inactive: Potency (C33A) | Potency (CAOV3) | Potency (JEG-3) | Potency (OV90) | activity change, negative = inhibition ([1]; Viability) 44.8%
active: Potency (CASKI) 0.282 µM | Potency (Es-2) 0.316 µM | Potency (Hek293T) 0.178 µM | Potency (PA-1) 0.251 µM | Potency (Tov-21-G) 0.282 µM | Potency (Tov112D) 0.316 µM | Potency ([1]; HiBiT) 0.0701 µM

Cc1c(NC(=O)c2cc(C(N)=O)nc3cc(F)ccc23)c(C(F)(F)F)nn1Cc1ccc(C#N)cc1
inactive: Potency (C33A) | Potency (CAOV3) | Potency (CASKI) | Potency (Es-2) | Potency (Hek293T) | Potency (JEG-3) | Potency (OV90) | Potency (PA-1) | Potency (Tov-21-G) | Potency (Tov112D)
active: Potency (SKOV3) 2.24 µM

CCN1CCN(Cc2ccc(Nc3ncc(F)c(-c4cc(F)c5nc(C)n(C(C)C)c5c4)n3)nc2)CC1
active: Potency ([1]; HiBiT) 8.83 µM | Potency ([1]; Viability) 22.2 µM
inactive: Potency (C33A) | Potency (CAOV3) | Potency (CASKI) | Potency (Es-2) | Potency (Hek293T) | Potency (JEG-3) | Potency (OV90) | Potency (Tov112D)

Cc1cc(Nc2ccc(NC(=O)c3ccc(Nc4ccnc5ccccc45)cc3)cc2)nc(N)n1
active: Potency (C33A) 5.62 µM | Potency (CAOV3) 2.24 µM | Potency (CASKI) 3.55 µM | Potency (HeLa) 11.2 µM | Potency (Hek293T) 25.1 µM | Potency (JEG-3) 28.2 µM | Potency (OV90) 3.98 µM | Potency (PA-1) 20 µM | Potency (SKOV3) 3.98 µM | Potency (Tov-21-G) 10 µM | Potency (Tov112D) 25.1 µM

Cc1cccc2c1NC(=O)C2(c1ccc(O)cc1)c1ccc(O)cc1
inactive: Potency (C33A) | Potency (CAOV3) | Potency (CASKI) | Potency (Es-2) | Potency (JEG-3) | Potency (SKOV3)
